Measurements as given in PubChem BioAssay (NCI).
About 83,000 compounds went through this panel and 20% of them were active in at least one assay; those are over-represented in the sample as a whole.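 In brief: 96-well plates, 48 h treatment, single concentration, percent growth endpoint.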 Unmarked numbers belong to inactive results. Activity calls are given as the source filed them. The calls were made as follows: active = growth percent below 10; inactive = the rest.

Tests used:
Assay in all cases: NCI-60 one-dose screen, 48 h (100 = growth as untreated, 0 = no growth, -100 = all killed)
Conditions in all cases: 10 µM unless noted
T-47D breast = tested on: T-47D breast
BT-549 breast = tested on: BT-549 breast
MDA-MB-435 melanoma = tested on: MDA-MB-435 melanoma
SW-620 colon = tested on: SW-620 colon
HCT-116 colon = tested on: HCT-116 colon
HCC-2998 colon = tested on: HCC-2998 colon
KM12 colon = tested on: KM12 colon
MCF7 breast = tested on: MCF7 breast

Row | Structure (SMILES) | growth (T-47D breast) | growth (BT-549 breast) | growth (MDA-MB-435 melanoma) | growth (SW-620 colon) | growth (HCT-116 colon) | growth (HCC-2998 colon) | growth (KM12 colon) | growth (MCF7 breast)
1 | Cc1ccc(N2C(=O)C=CC2=O)cc1 | 112% | 105% | 117% | -11.5% (active) | 101% | 94.3% | 108% | 
2 | Cc1cc(Br)c2nsnc2c1[N+](=O)[O-] | 25.1% | 45% | 21.1% | 33.6% | 26.3% |  | 9.82% (active) | 10.1%
3 | O=[N+]([O-])C=C(c1ccccc1)c1ccccc1 | 66.2% | 76.6% | 23.7% |  | 64% | 87.3% | 66.4% | 84.8%
4 | [Cl-].[Rh+3].c1ccc(-c2ccnc3c2ccc2c(-c4ccccc4)ccnc23)cc1.c1ccc(-c2ccnc3c2ccc2c(-c4ccccc4)ccnc23)cc1.c1ccc(-c2ccnc3c2ccc2c(-c4ccccc4)ccnc23)cc1 | 50.4% | 42.9% | 72.5% | 99.2% | 87.3% |  | 59.3% | 63.3%
5 | N=C1C=C(N)C(=O)c2ccccc21 | -46.1% (active) | -99.1% (active) | -75.7% (active) | -85% (active) | -98.7% (active) | -99.5% (active) | -82.4% (active) | 
6 | N#Cc1c2ccccc2nc2ccccc12 | 101% | 114% | 103% | 98.4% | 105% |  | 108% | 101%
7 | N#CCc1cccc2ccccc12 | 105% |  | 119% | 105% | 106% | 109% |  | 87.4%
8 | CCCCCCCCCCCCNCCCc1ccccc1 | 54.9% | 85.9% | 100% | 46.1% | 20.4% |  | 27.2% | 25.4%
9 | CCCOC(=O)c1nc(N(CC2CCCCC2)C(=O)NC)sc1/N=C/c1ccccc1 | 15.2% | 18.9% | -46.9% (active) |  | -25.6% (active) | -78.7% (active) | 7.21% (active) | 3.21% (active)
10 | CCCCCCCCCCCCCCCCCC[S+](C)CC (stereo not given) | 16.6% | 45.1% |  | 28.1% | 27.8% | 50.2% | -31.7% (active) | 36.3%
11 | CCCCCCN(CCCCCC)CCCNc1nccc2ccccc12 | -13.6% (active) |  | 0.549% (active) | 6.78% (active) | 8.24% (active) | -59.4% (active) | 9.96% (active) | -28% (active)
12 | CCN1CCCC(Nc2cc(C)nc(/N=C(/N)Nc3ccc(Cl)c(Cl)c3)n2)C1 (stereo not given) | -49.2% (active) |  | -51.7% (active) | -59.3% (active) | -54.9% (active) | -71.5% (active) |  | -73.5% (active)
13 | COC(=O)c1cc([N+](=O)[O-])cc([N+](=O)[O-])c1Cl | -28.3% (active) |  | 81.7% | 31.7% | -42.8% (active) | 106% | 105% | 45.1%
14 | Cc1ccccc1N=C(N)Nc1ccccc1C (tested in a mixture with another compound) | 76.6% |  | 89.5% | 74.9% | 83.4% | 97.8% | 64.6% | 94.2%
15 | NCCCN(CCCN)CCCNCc1c2ccccc2c(CNCCCN(CCCN)CCCN)c2ccccc12 | 80.9% |  | 107% | 100% | 90.6% | 97.6% | 97.2% | 97.1%
16 | NC(=S)N/N=C\c1nccc2c(C(F)(F)F)cccc12 | 13.9% |  | 32.6% | 29.8% | 9.27% (active) | 26.6% | 16% | 10.5%
17 | CCCCCCCCCCCCCCCc1ccc(C(=O)C[n+]2ccccc2)cc1 | -25.1% (active) |  | -78.1% (active) | -79.1% (active) | -97.7% (active) | -83.4% (active) | -97.7% (active) | -88.6% (active)
18 | O=C(C[P+](c1ccccc1)(c1ccccc1)c1ccccc1)c1ccccc1 | 89.9% |  | 98.5% | 97.3% | 76.8% | 93.9% | 101% | 90.6%
19 | O=C(CBr)c1ccc(OC(=O)c2ccccc2)cc1 | 95.7% |  | 106% | 88.4% | 75.6% |  | 106% | 92.5%
20 | N#CC1c2ccccc2C=CN1C(=O)CCCl (stereo not given) | 52.4% |  | 94% | 55.8% | 84.1% | 110% | 86.4% | 24.8%
21 | CC(=O)c1c(O)c(C)c(O)c2c1OC1=CC(=O)C(C(C)=O)C(=O)C12C (stereo not given) | 102% |  | 78.5% | 74.7% | 94% | 58.1% | 72.6% | 128%
22 | O=[n+]1c2ccccc2n([O-])c2cc(Cl)ccc21 | 46.8% |  | 100% | 53.2% | 28.7% | 93.5% | 79% | 28.2%
23 | O=C1C=CC(O)=CC1=P(c1ccccc1)(c1ccccc1)c1ccccc1 | 96.3% |  | 103% | 98.2% | 88% | -29.4% (active) | 99.7% | 91.7%
24 | CCCCCCCCCCCC1N=C(N)N=C(N)N1c1cccc(Br)c1 (stereo not given) | 38.4% |  | 22.4% | -93.9% (active) | -100% (active) | -87.7% (active) | -91.8% (active) | -87.8% (active)
25 | O=[N+]([O-])c1cc(-c2ccccc2)c(O)c([N+](=O)[O-])c1 | 83.2% |  | 85.5% | 98.2% | 86.8% |  | 84.1% | 77%
26 | c1ccc(-c2cccc(-c3ccccn3)n2)nc1 | 38.1% |  | 33.9% | 29.6% | 6.59% (active) | 18.7% | 27.6% | 14.1%
27 | CCCCCC/C=C1\CCC(CN2CCCC2)C1=O (stereo not given) | 77.7% |  | 109% | 97.9% | 84.5% | 107% | 75.4% | 7.97% (active)
